Measurements published in PMC7862700, “An all-to-all approach to the identification of sequence-specific readers for epigenetic DNA modifications on cytosine”.

Assays:
Assay in all cases: DAPPL (digital affinity profiling via proximity ligation, sequencing); 10 mM Tris-HCl pH 7.5, 50 mM NaCl, 1 mM DTT, 4% glycerol, room temperature, 30 min; GST-TFs on glutathione beads, 16-mer random dsDNA library, 0.1% formaldehyde crosslink after washing; high values mean tight binding
[1] = biological target: T1, FLI1 (Homo sapiens, UniProt Q01543 1-452); settings: protein: recombinant; tags: N-terminal GST; dsDNA, one strand shown
T1 sequence: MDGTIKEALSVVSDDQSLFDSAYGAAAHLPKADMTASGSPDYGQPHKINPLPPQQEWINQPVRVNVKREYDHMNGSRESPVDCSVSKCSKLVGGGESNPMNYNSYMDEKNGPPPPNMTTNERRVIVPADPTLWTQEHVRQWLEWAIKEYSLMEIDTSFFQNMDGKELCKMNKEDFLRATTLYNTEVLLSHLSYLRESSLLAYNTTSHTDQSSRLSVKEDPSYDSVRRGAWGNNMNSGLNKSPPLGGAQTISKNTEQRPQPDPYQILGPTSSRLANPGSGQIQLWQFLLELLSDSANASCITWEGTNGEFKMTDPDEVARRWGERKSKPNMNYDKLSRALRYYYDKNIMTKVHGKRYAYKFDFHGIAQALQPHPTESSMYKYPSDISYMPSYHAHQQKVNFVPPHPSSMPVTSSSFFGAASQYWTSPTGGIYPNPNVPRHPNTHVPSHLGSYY
Method in brief: (§1)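 Binding signal is defined as a hexamer's read frequency for one factor over its frequency for the tag-only sample. To obtain reads, GST-fused human transcription factors were expressed in yeast, captured on glutathione beads, barcoded with DNA and pooled with that sample. Pools met 200 nmole of a 16-mer random double-stranded DNA library in Tris/NaCl/DTT/glycerol buffer for 30 min at room temperature before washing, 0.1% formaldehyde crosslinking, proximity ligation (BsaI/T4 ligase, 1 h, 37 °C), PCR and Illumina NextSeq500 sequencing.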

[2] = biological target: T2, ELK1 (Homo sapiens, UniProt P19419 1-428); settings: protein: recombinant; tags: N-terminal GST; dsDNA, one strand shown
T2 sequence: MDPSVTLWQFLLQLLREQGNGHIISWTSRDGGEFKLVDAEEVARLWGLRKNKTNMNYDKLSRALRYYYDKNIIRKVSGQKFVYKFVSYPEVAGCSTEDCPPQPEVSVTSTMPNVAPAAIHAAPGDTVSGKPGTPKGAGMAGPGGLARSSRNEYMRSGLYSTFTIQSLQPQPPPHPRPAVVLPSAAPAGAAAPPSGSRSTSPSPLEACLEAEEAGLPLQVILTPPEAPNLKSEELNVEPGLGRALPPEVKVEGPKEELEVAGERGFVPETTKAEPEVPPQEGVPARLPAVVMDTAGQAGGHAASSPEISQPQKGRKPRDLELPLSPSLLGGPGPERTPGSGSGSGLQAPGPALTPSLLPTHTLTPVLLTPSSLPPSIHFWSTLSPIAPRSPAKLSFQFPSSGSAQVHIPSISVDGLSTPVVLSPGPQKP
Method in brief: as §1

[3] = biological target: T3, GABPA (Homo sapiens, UniProt Q06546 1-454); settings: protein: recombinant; tags: N-terminal GST; dsDNA, one strand shown
T3 sequence: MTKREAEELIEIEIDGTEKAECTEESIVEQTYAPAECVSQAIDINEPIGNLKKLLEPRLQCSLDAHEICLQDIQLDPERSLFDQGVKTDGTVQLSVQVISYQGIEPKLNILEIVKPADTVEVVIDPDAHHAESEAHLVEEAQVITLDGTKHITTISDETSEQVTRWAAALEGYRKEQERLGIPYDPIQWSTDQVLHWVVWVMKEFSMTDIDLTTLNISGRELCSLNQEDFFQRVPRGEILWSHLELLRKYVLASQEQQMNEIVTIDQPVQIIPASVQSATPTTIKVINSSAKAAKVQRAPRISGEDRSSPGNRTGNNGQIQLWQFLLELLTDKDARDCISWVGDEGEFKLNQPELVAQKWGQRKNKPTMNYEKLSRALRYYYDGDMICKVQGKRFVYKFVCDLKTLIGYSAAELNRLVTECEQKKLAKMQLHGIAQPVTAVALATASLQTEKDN
Method in brief: as §1

[4] = biological target: T4, ERG (Homo sapiens, UniProt P11308 1-479); settings: protein: recombinant; tags: N-terminal GST; dsDNA, one strand shown
T4 sequence: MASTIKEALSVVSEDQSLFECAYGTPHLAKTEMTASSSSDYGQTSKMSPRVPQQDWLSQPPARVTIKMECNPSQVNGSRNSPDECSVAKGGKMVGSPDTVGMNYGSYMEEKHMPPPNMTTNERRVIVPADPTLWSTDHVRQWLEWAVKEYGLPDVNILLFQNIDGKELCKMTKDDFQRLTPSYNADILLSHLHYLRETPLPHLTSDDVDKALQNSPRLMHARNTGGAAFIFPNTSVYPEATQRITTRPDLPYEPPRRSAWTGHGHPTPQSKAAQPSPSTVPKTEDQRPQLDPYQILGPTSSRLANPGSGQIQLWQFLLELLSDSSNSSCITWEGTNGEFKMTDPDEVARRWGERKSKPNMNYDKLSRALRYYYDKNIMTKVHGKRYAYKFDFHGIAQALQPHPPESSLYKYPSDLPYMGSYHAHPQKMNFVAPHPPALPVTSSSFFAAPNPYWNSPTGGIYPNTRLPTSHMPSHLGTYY
Method in brief: as §1

[5] = biological target: ELF1 (Homo sapiens, UniProt P32519 1-619); settings: protein: recombinant; tags: N-terminal GST; dsDNA, one strand shown
Method in brief: as §1

[6] = biological target: T5, EHF (Homo sapiens, UniProt Q9NZC4 1-300); settings: protein: recombinant; tags: N-terminal GST; dsDNA, one strand shown
T5 sequence: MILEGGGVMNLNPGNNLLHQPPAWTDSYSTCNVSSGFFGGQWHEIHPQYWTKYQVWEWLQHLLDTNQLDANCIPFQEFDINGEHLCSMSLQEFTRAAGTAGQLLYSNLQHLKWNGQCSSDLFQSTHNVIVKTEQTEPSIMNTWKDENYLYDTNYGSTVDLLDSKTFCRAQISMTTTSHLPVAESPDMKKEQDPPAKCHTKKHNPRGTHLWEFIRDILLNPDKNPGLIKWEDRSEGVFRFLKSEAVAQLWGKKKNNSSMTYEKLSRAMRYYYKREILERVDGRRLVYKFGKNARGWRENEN
Method in brief: as §1

[7] = biological target: SPI1 (Homo sapiens, UniProt P17947 1-270); settings: protein: recombinant; tags: N-terminal GST; dsDNA, one strand shown
Method in brief: as §1

[8] = biological target: SPIB (Homo sapiens, UniProt Q01892 1-262); settings: protein: recombinant; tags: N-terminal GST; dsDNA, one strand shown
Method in brief: as §1

[9] = biological target: T6, ELK3 (Homo sapiens, UniProt P41970 1-407); settings: protein: recombinant; tags: N-terminal GST; dsDNA, one strand shown
T6 sequence: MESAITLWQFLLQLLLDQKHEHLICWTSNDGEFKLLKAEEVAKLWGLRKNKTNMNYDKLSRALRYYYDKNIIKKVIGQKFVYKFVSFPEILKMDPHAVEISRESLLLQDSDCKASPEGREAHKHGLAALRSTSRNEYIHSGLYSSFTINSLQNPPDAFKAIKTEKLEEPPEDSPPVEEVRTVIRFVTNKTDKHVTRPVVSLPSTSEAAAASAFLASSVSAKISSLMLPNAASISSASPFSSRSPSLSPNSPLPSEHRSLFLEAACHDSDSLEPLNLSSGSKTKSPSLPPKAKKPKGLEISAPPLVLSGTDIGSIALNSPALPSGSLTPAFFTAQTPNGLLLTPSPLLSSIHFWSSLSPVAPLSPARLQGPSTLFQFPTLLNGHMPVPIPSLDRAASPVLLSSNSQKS
Method in brief: as §1

[10] = biological target: T7, FEV (Homo sapiens, UniProt Q99581 1-238); settings: protein: recombinant; tags: N-terminal GST; dsDNA, one strand shown
T7 sequence: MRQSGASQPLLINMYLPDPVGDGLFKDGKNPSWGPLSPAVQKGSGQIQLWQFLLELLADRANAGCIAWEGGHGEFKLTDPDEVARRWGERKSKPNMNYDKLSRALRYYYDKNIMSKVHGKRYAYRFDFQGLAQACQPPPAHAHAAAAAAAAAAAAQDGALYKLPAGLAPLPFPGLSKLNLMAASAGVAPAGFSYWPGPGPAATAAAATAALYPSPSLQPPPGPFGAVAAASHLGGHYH
Method in brief: as §1

[11] = biological target: ETV5 (Homo sapiens, UniProt P41161 1-510); settings: protein: recombinant; tags: N-terminal GST; dsDNA, one strand shown
Method in brief: as §1

[12] = biological target: HSF1 (Homo sapiens, UniProt Q00613 1-529); settings: protein: recombinant; tags: N-terminal GST; chain copies: 3; dsDNA, one strand shown
Method in brief: as §1

[13] = biological target: T8, SPIC (Homo sapiens, UniProt Q8N5J4 1-248); settings: protein: recombinant; tags: N-terminal GST; dsDNA, one strand shown
T8 sequence: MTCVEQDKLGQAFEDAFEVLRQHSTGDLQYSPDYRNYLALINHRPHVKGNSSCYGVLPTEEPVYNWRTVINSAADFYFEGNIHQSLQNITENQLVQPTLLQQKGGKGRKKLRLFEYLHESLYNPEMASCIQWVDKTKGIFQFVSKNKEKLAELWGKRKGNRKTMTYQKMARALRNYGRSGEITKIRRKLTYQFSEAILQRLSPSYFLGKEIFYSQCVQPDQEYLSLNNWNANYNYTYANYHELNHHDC
Method in brief: as §1

[14] = biological target: ELF4 (Homo sapiens, UniProt Q99607 1-663); settings: protein: recombinant; tags: N-terminal GST; dsDNA, one strand shown
Method in brief: as §1

[15] = biological target: T9, ELK4 (Homo sapiens, UniProt P28324-2 1-405); settings: protein: recombinant; tags: N-terminal GST; dsDNA, one strand shown
T9 sequence: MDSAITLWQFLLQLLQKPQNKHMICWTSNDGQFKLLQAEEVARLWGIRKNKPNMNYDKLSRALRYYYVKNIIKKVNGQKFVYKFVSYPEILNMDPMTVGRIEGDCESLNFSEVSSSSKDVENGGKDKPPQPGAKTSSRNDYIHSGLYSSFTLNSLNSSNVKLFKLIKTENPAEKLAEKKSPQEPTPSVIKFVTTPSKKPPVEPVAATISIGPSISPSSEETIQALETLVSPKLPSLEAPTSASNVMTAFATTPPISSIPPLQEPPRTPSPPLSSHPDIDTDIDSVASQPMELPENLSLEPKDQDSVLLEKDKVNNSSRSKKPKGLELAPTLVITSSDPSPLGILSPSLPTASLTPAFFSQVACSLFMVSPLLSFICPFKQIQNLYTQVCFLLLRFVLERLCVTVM
Method in brief: as §1

[16] = biological target: T10, ETV2 (Homo sapiens, UniProt O00321 1-342); settings: protein: recombinant; tags: N-terminal GST; dsDNA, one strand shown
T10 sequence: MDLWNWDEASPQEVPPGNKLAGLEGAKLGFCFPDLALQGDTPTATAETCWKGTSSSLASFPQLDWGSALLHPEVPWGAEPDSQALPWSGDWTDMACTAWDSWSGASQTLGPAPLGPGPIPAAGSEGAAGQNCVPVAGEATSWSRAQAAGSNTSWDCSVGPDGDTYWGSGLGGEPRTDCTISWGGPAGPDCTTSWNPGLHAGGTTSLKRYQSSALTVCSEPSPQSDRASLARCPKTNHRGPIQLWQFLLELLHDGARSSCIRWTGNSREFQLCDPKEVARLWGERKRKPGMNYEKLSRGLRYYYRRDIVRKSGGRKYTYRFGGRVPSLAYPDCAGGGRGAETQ
Method in brief: as §1

[17] = biological target: ETV1 (Homo sapiens, UniProt P50549 1-477); settings: protein: recombinant; tags: N-terminal GST; dsDNA, one strand shown
Method in brief: as §1

Chain of ETV1 (P50549 whole entry): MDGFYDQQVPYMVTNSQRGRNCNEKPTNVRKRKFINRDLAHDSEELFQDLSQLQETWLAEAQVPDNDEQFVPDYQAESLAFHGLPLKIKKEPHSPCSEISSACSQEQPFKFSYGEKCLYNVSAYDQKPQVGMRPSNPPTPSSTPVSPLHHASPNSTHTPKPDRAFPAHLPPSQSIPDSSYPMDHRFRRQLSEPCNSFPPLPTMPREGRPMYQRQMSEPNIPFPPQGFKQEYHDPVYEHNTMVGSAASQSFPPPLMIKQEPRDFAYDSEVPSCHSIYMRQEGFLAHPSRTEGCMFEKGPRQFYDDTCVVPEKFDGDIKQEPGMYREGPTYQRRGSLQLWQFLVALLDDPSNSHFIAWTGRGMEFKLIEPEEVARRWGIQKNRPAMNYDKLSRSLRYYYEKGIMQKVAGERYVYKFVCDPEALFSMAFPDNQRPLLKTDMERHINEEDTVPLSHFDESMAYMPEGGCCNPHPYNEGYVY
Chain of ELF4 (Q99607 whole entry): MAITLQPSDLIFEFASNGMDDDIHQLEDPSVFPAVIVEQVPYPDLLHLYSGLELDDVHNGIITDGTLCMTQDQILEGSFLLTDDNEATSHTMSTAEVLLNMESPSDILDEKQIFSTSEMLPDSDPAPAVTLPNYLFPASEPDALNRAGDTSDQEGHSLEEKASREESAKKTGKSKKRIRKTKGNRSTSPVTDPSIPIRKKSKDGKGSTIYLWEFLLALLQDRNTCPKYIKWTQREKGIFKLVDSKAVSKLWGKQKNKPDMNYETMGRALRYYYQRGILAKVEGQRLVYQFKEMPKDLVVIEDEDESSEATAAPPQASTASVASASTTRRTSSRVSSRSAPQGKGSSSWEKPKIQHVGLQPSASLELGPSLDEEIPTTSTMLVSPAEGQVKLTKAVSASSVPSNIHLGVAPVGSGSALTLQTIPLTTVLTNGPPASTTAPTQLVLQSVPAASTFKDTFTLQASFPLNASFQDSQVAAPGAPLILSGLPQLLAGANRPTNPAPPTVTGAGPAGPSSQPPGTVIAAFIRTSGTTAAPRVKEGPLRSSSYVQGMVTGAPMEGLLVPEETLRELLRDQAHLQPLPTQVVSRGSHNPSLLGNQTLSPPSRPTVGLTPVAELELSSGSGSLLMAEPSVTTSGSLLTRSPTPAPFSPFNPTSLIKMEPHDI
Chain of ETV5 (P41161 whole entry): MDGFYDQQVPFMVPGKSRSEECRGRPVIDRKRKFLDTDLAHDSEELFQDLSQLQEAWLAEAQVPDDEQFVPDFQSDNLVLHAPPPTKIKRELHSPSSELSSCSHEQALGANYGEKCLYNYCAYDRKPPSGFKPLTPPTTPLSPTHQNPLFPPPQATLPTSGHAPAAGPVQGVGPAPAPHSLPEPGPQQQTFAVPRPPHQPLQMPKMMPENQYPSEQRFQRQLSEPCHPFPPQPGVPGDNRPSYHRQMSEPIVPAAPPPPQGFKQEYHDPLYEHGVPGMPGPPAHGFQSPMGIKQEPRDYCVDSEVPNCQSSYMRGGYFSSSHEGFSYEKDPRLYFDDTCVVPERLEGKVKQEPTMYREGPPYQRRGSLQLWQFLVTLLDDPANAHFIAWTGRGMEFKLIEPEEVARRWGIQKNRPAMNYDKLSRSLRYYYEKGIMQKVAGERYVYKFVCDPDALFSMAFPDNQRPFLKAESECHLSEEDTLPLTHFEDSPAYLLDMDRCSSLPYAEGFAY
Chain of SPIB (Q01892 whole entry): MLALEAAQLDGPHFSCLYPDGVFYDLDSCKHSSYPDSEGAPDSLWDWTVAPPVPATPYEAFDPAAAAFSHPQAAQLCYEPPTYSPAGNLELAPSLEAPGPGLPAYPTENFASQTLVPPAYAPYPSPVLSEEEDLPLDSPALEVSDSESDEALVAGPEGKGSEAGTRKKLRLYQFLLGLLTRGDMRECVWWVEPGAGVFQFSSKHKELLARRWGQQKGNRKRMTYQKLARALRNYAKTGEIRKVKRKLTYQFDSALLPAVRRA
Chain of ELF1 (P32519 whole entry): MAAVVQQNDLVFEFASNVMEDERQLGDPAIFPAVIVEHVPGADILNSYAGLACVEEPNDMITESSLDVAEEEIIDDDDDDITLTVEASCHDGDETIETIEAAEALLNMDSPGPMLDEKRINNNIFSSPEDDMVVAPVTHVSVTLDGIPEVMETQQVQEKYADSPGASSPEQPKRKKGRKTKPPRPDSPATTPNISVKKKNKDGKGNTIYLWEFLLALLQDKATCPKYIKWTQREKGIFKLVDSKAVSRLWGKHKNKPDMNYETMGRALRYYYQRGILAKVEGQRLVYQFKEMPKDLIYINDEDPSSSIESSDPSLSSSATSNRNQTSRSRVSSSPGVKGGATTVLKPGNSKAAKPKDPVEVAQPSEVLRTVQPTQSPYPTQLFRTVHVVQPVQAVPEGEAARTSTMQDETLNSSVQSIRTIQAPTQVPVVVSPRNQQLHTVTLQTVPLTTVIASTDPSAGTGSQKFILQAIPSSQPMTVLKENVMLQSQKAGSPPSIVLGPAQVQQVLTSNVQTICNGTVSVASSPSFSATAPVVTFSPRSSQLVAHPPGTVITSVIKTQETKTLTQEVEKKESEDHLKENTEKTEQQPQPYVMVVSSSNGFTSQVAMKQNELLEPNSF
Chain of HSF1 (Q00613 whole entry): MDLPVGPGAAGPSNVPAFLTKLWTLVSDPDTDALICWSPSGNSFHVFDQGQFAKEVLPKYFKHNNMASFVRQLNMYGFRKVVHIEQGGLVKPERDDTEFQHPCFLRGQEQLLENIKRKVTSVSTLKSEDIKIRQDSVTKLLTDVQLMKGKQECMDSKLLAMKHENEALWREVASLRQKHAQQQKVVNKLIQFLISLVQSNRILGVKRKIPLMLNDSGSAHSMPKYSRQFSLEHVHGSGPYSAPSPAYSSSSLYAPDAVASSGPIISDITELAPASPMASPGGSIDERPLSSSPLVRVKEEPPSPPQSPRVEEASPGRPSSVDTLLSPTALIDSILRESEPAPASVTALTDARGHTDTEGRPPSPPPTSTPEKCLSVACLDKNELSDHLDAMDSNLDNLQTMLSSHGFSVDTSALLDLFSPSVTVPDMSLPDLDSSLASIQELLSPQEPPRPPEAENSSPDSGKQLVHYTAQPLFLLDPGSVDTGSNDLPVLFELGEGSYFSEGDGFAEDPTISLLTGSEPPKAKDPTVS

CACTCG
binding signal [1]: 1.1 fold enrichment (6-mer frequency, TF over GST control)
binding signal [2]: 1.26 fold enrichment (6-mer frequency, TF over GST control)
binding signal [3]: 1.08 fold enrichment (6-mer frequency, TF over GST control)
binding signal [4]: 1.15 fold enrichment (6-mer frequency, TF over GST control)
binding signal [5]: 1.2 fold enrichment (6-mer frequency, TF over GST control)
binding signal [6]: 1.18 fold enrichment (6-mer frequency, TF over GST control)
binding signal [7]: 1.01 fold enrichment (6-mer frequency, TF over GST control)
binding signal [8]: 1.18 fold enrichment (6-mer frequency, TF over GST control)
binding signal [9]: 1.2 fold enrichment (6-mer frequency, TF over GST control)
binding signal [10]: 1.22 fold enrichment (6-mer frequency, TF over GST control)
binding signal [11]: 1.13 fold enrichment (6-mer frequency, TF over GST control)
binding signal [12]: 1.16 fold enrichment (6-mer frequency, TF over GST control)
binding signal [13]: 1.08 fold enrichment (6-mer frequency, TF over GST control)
binding signal [14]: 1.2 fold enrichment (6-mer frequency, TF over GST control)
binding signal [15]: 1.24 fold enrichment (6-mer frequency, TF over GST control)
binding signal [16]: 1.2 fold enrichment (6-mer frequency, TF over GST control)
binding signal [17]: 1.09 fold enrichment (6-mer frequency, TF over GST control)
